# From PubChem BioAssay AID2185 (Vanderbilt High Throughput Screening Facility, 2009)
# Potency and affinity values are given separately. Values without a mark were called inactive. No rule for the calls is given here.
# Target: Metabotropic glutamate receptor 4 (Rattus norvegicus) (UniProt P31423)
# Assay: PubChem AID 2185
# Conditions: HEK/GIRK cells expressing rat mGluR4, thallium flux PAM; hits give high values
# Metabotropic glutamate receptor 4 (Rattus norvegicus), sequence (P31423 whole entry, looked up): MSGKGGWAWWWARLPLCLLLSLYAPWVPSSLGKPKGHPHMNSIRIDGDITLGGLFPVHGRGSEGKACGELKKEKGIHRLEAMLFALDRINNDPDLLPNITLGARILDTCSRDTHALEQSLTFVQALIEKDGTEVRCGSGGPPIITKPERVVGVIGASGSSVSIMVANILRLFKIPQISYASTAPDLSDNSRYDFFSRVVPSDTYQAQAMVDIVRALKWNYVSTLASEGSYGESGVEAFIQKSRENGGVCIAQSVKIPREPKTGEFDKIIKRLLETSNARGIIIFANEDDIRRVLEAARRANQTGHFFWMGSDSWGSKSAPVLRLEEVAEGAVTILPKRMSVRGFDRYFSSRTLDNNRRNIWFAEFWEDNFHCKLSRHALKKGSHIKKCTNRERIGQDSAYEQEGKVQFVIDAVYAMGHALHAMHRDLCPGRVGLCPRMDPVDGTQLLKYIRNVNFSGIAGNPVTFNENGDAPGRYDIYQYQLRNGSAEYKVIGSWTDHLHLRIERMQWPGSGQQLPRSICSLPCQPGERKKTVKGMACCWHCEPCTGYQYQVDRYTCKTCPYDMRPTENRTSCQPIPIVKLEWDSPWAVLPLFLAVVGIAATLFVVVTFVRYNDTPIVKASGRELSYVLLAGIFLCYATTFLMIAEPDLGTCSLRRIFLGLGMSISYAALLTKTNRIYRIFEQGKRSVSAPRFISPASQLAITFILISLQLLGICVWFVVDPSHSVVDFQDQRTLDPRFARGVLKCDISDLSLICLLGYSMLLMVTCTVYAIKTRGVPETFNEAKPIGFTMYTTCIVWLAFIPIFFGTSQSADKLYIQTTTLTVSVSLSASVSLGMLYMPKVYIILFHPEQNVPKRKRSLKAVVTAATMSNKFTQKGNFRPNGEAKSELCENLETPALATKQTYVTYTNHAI
structure (smiles),measurement,value
N#Cc1ccc(NC(=O)c2ccccn2)cc1C(F)(F)F,% glutamate max,26.3%
